Compounds without any hit were thinned out: in the full panel of roughly 79,000, 15% have a hit. Activity calls are given as the source filed them. No stated cut-off is given here; in the data, active means growth inhibition above about 70%; inactive means the rest.
Assay: NCI Yeast Anticancer Drug Screen. Data for the mec2-1 strain (AID 157)
Details: S. cerevisiae mec2-1 strain, at 50.0 µM, active compounds read high
How it was run: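 mec2-1 yeast strain, carrying an alteration in DNA damage repair or cell cycle control, was exposed to compounds; growth inhibition was measured relative to vehicle-treated controls.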

Structure (SMILES) | growth inhibition
O=S(Cc1ccccc1)/C(=C/NC(=S)Nc1cc(Cl)ccc1Cl)c1ccccc1 (stereo not given) | 7.05% (inactive)
CC(=O)c1cc(O)ccc1O | -10.1% (inactive)
Cc1cc(Cc2ccccc2)c(O)c(Cc2ccccc2)c1 | 3.3% (inactive)
CC(CC(CCC(=O)O)(c1ccccc1)c1ccccc1)N(C)C (stereo not given) | -4.7% (inactive)
COC(c1ccc2c(c1)OCO2)C(C)Br (stereo not given) | -4.4% (inactive)
O=C1Nc2ccccc2/C1=C\c1ccccc1O | -1.75% (inactive)
C=C1SC(=Nc2c(C)cccc2C)N(c2nc(Cl)nc(Cl)n2)C12CCCCC2 | -8.75% (inactive)
Clc1cccc(Cl)c1CSc1nc2ccccc2n2cccc12 | -26.8% (inactive)
CN1CCN(C(=S)S)CC1 | -2.5% (inactive)
Cc1c(-c2ccc(C3CCCCC3)cc2)nc2ccc(F)cc2c1C(=O)O | 8.15% (inactive)
COc1cc(C(=O)N2CCN(c3ccccc3)CC2)c2ccccc2n1 | 3.8% (inactive)
CS(=O)(=O)c1ccc(/C=C\C(=O)O)cc1 | 7.1% (inactive)
CC(C)Sc1ncnc2nc[nH]c12 | 1.1% (inactive)
Cc1ccc(O)c(N)c1 | -12.5% (inactive)
CC1CCC(C(C)(C)[N+](C)(C)C)CC1 (stereo not given) | 17.6% (inactive)
CCOP(=O)(OCC)/C(=C\N1C(=O)CC(=O)NC1=S)C(=O)OC | -31.4% (inactive)
O=[N+]([O-])c1c(Cl)ncnc1Cl | -47.8% (inactive)

Structure (SMILES) | growth inhibition
O=[n+]1ccn([O-])c2ccccc21 | 8.45% (inactive)
CC1CC2C3CCC4=CC(=O)CCC4(C)C3CCC2(C)C1(O)C(=O)CO (stereo not given) | -0.8% (inactive)
COC(=O)c1ccc([N+](=O)[O-])c(C)c1 | -30.9% (inactive)
Clc1cccc(Cl)c1C1CSc2ccccc2N=C1c1ccccc1 (stereo not given) | 8.9% (inactive)
C(=C\c1ccncc1)/c1ccncc1 | -7.2% (inactive)
Cc1ccc[n+](CCC(N)=O)c1 | -41.4% (inactive)
c1ccc(Nc2ccccn2)nc1 | -13.8% (inactive)
c1ccc(Oc2c3ccccc3nc3ccccc23)cc1 | -18.4% (inactive)
O=Cc1ccc(F)cc1 | -23.6% (inactive)
CCOC(=O)CSCCC#N | 2.35% (inactive)
Cc1cccc2ccccc12 | -15.6% (inactive)
CC(C)c1ccccc1NC(=O)N1CCC(C(C)C)CC1 | -42.6% (inactive)
O=C(O)C1CSC(c2ccccc2)N1 (stereo not given) | -12.8% (inactive)
Ic1cccs1 | -3.05% (inactive)
O=C1NCC2CCCC1C2 (stereo not given) | -8.15% (inactive)
CCCCOC(=O)c1ccccc1O | -0.8% (inactive)
O=S(Cc1ccccc1)/C(=C/NC(=S)Nc1ccccc1)c1ccccc1 (stereo not given) | -25.1% (inactive)

Assay: NCI Yeast Anticancer Drug Screen. Data for the sgs1 mgt1 strain (AID 161);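 further: 0% = growth of cultures given vehicle only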
Details: S. cerevisiae sgs1 mgt1 strain, at 50.0 µM, active compounds read high
How it was run: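 This yeast growth screen uses a strain with defined DNA-repair lesions; compound-treated growth is compared with vehicle-treated growth.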

Structure (SMILES) | growth inhibition
CCCCCCCCCCCCCCCCCC(=O)NCCNC(=O)CCCCCCCCCCCCCCCCC | -1.15% (inactive)
CCOC(=O)c1c[nH][nH]c1=O | -3.55% (inactive)
Nc1ccccc1SC1CC(=O)N(c2ccc(Cl)c(Cl)c2)C1=O (stereo not given) | 4.7% (inactive)

Assay: NCI Yeast Anticancer Drug Screen. Data for the cln2 rad14 strain (AID 165);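 further: 0% = growth equal to vehicle treated cultures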
Details: S. cerevisiae cln2 rad14 strain, at 50.0 µM, active compounds read high
How it was run: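 Yeast carrying cln2 and rad14 alterations (cell cycle control and DNA damage repair) were exposed to compounds. Growth inhibition was measured against vehicle-treated controls.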

Structure (SMILES) | growth inhibition
O=S(Cc1ccccc1)/C(=C/NC(=S)Nc1cc(Cl)ccc1Cl)c1ccccc1 (stereo not given) | 5.6% (inactive)
CC(=O)c1cc(O)ccc1O | -11.1% (inactive)
CC(CC(CCC(=O)O)(c1ccccc1)c1ccccc1)N(C)C (stereo not given) | -0.1% (inactive)
COC(c1ccc2c(c1)OCO2)C(C)Br (stereo not given) | -31.1% (inactive)
O=C1Nc2ccccc2/C1=C\c1ccccc1O | 6.8% (inactive)
C=C1SC(=Nc2c(C)cccc2C)N(c2nc(Cl)nc(Cl)n2)C12CCCCC2 | 19.1% (inactive)
Clc1cccc(Cl)c1CSc1nc2ccccc2n2cccc12 | 17.6% (inactive)
CCCCCCCCCCCCCCCCCC(=O)NCCNC(=O)CCCCCCCCCCCCCCCCC | 20.6% (inactive)
CN1CCN(C(=S)S)CC1 | 2.15% (inactive)
Cc1c(-c2ccc(C3CCCCC3)cc2)nc2ccc(F)cc2c1C(=O)O | 5.3% (inactive)
COc1cc(C(=O)N2CCN(c3ccccc3)CC2)c2ccccc2n1 | 18.5% (inactive)
CS(=O)(=O)c1ccc(/C=C\C(=O)O)cc1 | -8.4% (inactive)
CC(C)Sc1ncnc2nc[nH]c12 | -0.9% (inactive)
Cc1ccc(O)c(N)c1 | 2.35% (inactive)
CCOC(=O)c1c[nH][nH]c1=O | -18.2% (inactive)
Nc1ccccc1SC1CC(=O)N(c2ccc(Cl)c(Cl)c2)C1=O (stereo not given) | -15.9% (inactive)
CC1CCC(C(C)(C)[N+](C)(C)C)CC1 (stereo not given) | 10.6% (inactive)

Structure (SMILES) | growth inhibition
CCOP(=O)(OCC)/C(=C\N1C(=O)CC(=O)NC1=S)C(=O)OC | 7.6% (inactive)
CC1CC2C3CCC4=CC(=O)CCC4(C)C3CCC2(C)C1(O)C(=O)CO (stereo not given) | -44% (inactive)
COC(=O)c1ccc([N+](=O)[O-])c(C)c1 | -9.9% (inactive)
Clc1cccc(Cl)c1C1CSc2ccccc2N=C1c1ccccc1 (stereo not given) | 11% (inactive)
C(=C\c1ccncc1)/c1ccncc1 | -0.55% (inactive)
Cc1ccc[n+](CCC(N)=O)c1 | 1.2% (inactive)
c1ccc(Nc2ccccn2)nc1 | -87.8% (inactive)
c1ccc(Oc2c3ccccc3nc3ccccc23)cc1 | 4.25% (inactive)
O=Cc1ccc(F)cc1 | -13.1% (inactive)
CCOC(=O)CSCCC#N | -7.9% (inactive)
CC(C)c1ccccc1NC(=O)N1CCC(C(C)C)CC1 | -22.6% (inactive)
O=C(O)C1CSC(c2ccccc2)N1 (stereo not given) | 3% (inactive)
Ic1cccs1 | -6.75% (inactive)
O=C1NCC2CCCC1C2 (stereo not given) | -40.9% (inactive)
CCCCOC(=O)c1ccccc1O | -3.05% (inactive)
O=S(Cc1ccccc1)/C(=C/NC(=S)Nc1ccccc1)c1ccccc1 (stereo not given) | -0.95% (inactive)

— PubChem BioAssay (NCI)
